The text below walks through data of PubChem BioAssay (Tox21).

Where “and” joins values, the source holds several entries; their conditions need not be identical. Equal entries are not always repeated. Records with an inconclusive call do not appear. Calls of active or inactive are those of the source. Unless noted, the call rests on the fitted dose curve.

Test [1] can be described thus: Nuclear factor erythroid 2-related factor 2/antioxidant responsive element (Nrf2/ARE) small molecule agonists: qHTS cell viability counter screen in human keratinocytes (AID 1919968; active means well fitted curve in the direction sought with a large enough effect in the repeat runs; an effect the other way counts as inactive or inconclusive; further: nearly all actives have a fitted effect of over 55% in size). Put shortly:
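Cells of the KeratinoSens line were plated at 1,500 per well and left for 5 h before compound transfer from DMSO stocks. After a 23 h incubation (37 C, 5% CO2), CellTiter-Fluor was added. Signal was taken as fluorescence intensity 1 h later.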

Test [2] in a line: Nuclear factor erythroid 2-related factor 2/antioxidant responsive element (Nrf2/ARE) small molecule agonists: luciferase reporter gene qHTS assay in human keratinocytes (AID 1919969). Further: nearly all actives have a fitted effect of over 35% in size. Further: potency means the concentration at half of the fitted maximal effect.
For test [3], the target named is Gonadotropin-releasing hormone receptor (Homo sapiens) (UniProt P30968). Nature of the test: Human gonadotropin-releasing hormone receptor (GnRHR) small molecule agonists, calcium flux assay in GnRHR-HEK293 cells (AID 1920063). Further: nearly all actives have a fitted effect of over 35% in size. An outline of the steps: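 Compounds dissolved in DMSO are pin-transferred onto dye-loaded GnRHR-HEK293 cells, which were seeded 18 h before at 37 C/5% CO2. Calcium signal is read as fluorescence intensity at 1 s intervals for 3 min.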

The target in test [4] is KiSS-1 receptor (Homo sapiens) (UniProt Q969F8). As to the kind of experiment: Human kisspeptin (KISS1R) small molecule agonists, calcium flux assay in KISS1R-HEK293 cells (AID 1920064; active means well fitted curve in the direction sought with a large enough effect in the repeat runs; an effect the other way counts as inactive or inconclusive). An outline of the steps:
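Cell line: HEK293, stable human KISS1R. Dye loading 1 h at 37 C after 18 h culture. Read: kinetic fluorescence, 480/540 nm, 3 min at 1 s intervals.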

A short description of test [5]: G protein-coupled receptor (GPCR) small molecule agonists, calcium flux assay: HEK293 wild type cell line counter screen (AID 1920065). An outline of the steps: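 Tox21 10K compounds, 15 concentrations each in triplicate, pin-transferred in DMSO onto dye-loaded cells; kinetic read at 480/540 nm for 3 min, 1 s intervals.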
Test [6] in a line: p53 small molecule agonists, cell-based qHTS assay with rat liver microsomes (AID 1963578). An outline of the steps:
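With rat liver microsomes and NADPH present (0.5 mg/mL final each), p53RE-bla cells are treated with compound for 16 h at 37 C. LiveBLAzer detection mixture is then applied for 2 h at room temperature in the dark.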

A short description of test [7]: p53 small molecule agonists, cell-based qHTS assay with human liver microsomes: qHTS cell viability counter screen (AID 1963579). Further: nearly all actives have a fitted effect of over 45% in size. An outline of the steps:
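In this multiplexed counter screen, the reporter plates were subsequently treated with CellTiter-Glo so that cell viability, reflected by luminescence, could be recorded for p53RE-bla cells dosed 16 h with compounds under microsomal activation (HLM and NADPH).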

A short description of test [8]: p53 small molecule agonists, cell-based qHTS assay with rat liver microsomes: qHTS cell viability counter screen (AID 1963580). Further: nearly all actives have a fitted effect of over 45% in size. Put shortly: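 Rat liver microsome (0.5 mg/mL final) and NADPH (0.5 mg/mL final) co-incubation with compounds for 16 h at 37 C on HCT-116 p53RE-bla cells; cytotoxicity taken from intracellular ATP luminescence.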
Test [9] is described as follows: p53 small molecule agonists, cell-based qHTS assay: qHTS cell viability counter screen (AID 1963581). Further: nearly all actives have a fitted effect of over 45% in size. An outline of the steps: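 ATP content measured by luminescence in HCT-116 p53RE-bla cells treated 16 h at 37 C, same wells as the reporter screen.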
A short description of test [10]: p53 small molecule agonists, cell-based qHTS assay (AID 1963582; active means well fitted activation curve with a large enough effect in the signal ratio in the repeat runs, not every such curve was filed as active; the % refers to the signal ratio). An outline of the steps: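 16 h compound exposure (37 C) of p53 response element–bla cells, preceded by 5 h recovery at 37 C/5% CO2; read-out via LiveBLAzer B/G FRET substrate, 2 h RT, fluorescence intensity.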
The target in test [11] is 5-hydroxytryptamine receptor 2A (Homo sapiens) (UniProt P28223). Nature of the test: 5-hydroxytryptamine receptor 2A (HTR2A) small molecule antagonists, cell-based qHTS assay (AID 1963586). Further: nearly all actives have a fitted effect of over 45% in size. Put shortly:
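CHO cells stably expressing human HTR2A were plated for 18 h at 37 C, then loaded with calcium dye for 1 h. Compounds were preincubated 5 min at room temperature before DOI (4 nM solution) was added. Kinetic fluorescence was read for 3 min.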

In test [12] the target is Muscarinic acetylcholine receptor M1 (Homo sapiens) (UniProt P11229). As to the kind of experiment: Cholinergic receptor muscarinic 1 (CHRM1) small molecule antagonists, cell-based qHTS assay (AID 1963588). Further: nearly all actives have a fitted effect of over 40% in size. Put shortly:
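Compounds were tested at 15 concentrations in three independent runs. Dye-loaded CHRM1-CHO cells were exposed 5 min at room temperature before stimulation by acetylcholine added at 50nM. Intracellular calcium was read kinetically on FDSS for 3 min.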

For test [13] the target is unchanged. As to the kind of experiment: Cholinergic receptor muscarinic 1 (CHRM1) small molecule agonists, cell-based qHTS assay (AID 1963589). Further: nearly all actives have a fitted effect of over 35% in size. An outline of the steps: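 Homogeneous fluorescence calcium flux, agonist mode. Human M1-expressing CHO cells; compound dosed at 15 concentrations, three independent runs; signal sampled every 1 sec.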
A short description of test [14]: cAMP Responsive Elements (CRE) small molecule agonists, cell-based qHTS assay (AID 1963590). Put shortly:
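HEK 293T cells stably bearing CRE-bla were plated at 2,000 cells per well and rested 18 h. Compounds, positive controls or DMSO were added for 3 h at 37 C. LiveBLAzer B/G substrate was then loaded for 2 h at room temperature.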

Test [15] can be described thus: cAMP Responsive Elements (CRE) small molecule antagonists, cell-based qHTS assay (AID 1963591; active means well fitted inhibition curve with a large enough effect in the signal ratio in the repeat runs, not every such curve was filed as active; the % refers to the signal ratio). An outline of the steps:
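First, CRE-bla HEK293T cells settled 18 h at 37 C. Next, compound and 0.25 uM final NKH477 were applied for 3 h. Last, LiveBLAzer B/G substrate was loaded for 2 h at room temperature.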

The target in test [16] is Beta-2 adrenergic receptor (Homo sapiens) (UniProt P07550). Nature of the test: Adrenergic beta2 receptor (ADRB2) small molecule antagonists, cell-based qHTS assay (AID 1963592). Further: series mostly up to about 92 µM; nearly all actives have a fitted effect of over 50% in size. An outline of the steps:
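Assay format: CHO-ADRB2 cells, 18-20hr seeding at 37C/5% CO2, then compound plus 1nM isoproterenol agonist mix for 0.5hr RT. Homogeneous time-resolved fluorescence cAMP detection after 1hr, expressed as 665/615 nm ratio.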

Test [17] has the same target. As to the kind of experiment: Adrenergic beta2 receptor (ADRB2) small molecule agonists, cell-based qHTS assay (AID 1963593).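 Further: CHO cells stably overexpressing human ADRB2.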 An outline of the steps:
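CHO cells stably over-expressing ADRB2 were plated overnight at 37C, then dosed with compounds plus a stimulation mix containing 100uM IBMX and 25uM Ro-20-1724 for 0.5hr at room temperature. cAMP was measured by HTRF competition, 1hr.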

Test [18] has as its target D(2) dopamine receptor (Homo sapiens) (UniProt P14416). As to the kind of experiment: Dopamine D2 receptor (DRD2) small molecule agonists, cell-based qHTS assay (AID 1963594). Further: nearly all actives have a fitted effect of over 35% in size. Put shortly: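 cAMP accumulation in DRD2-HEK293 cells measured by HTRF after 1 h detection; compounds added 10 min before NKH477 (200nM […]) forskolin-analogue stimulation, 30 min at room temperature, with Ro20-1724 present at 0.1 mM final.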

Test [19] deals with 5-hydroxytryptamine receptor 2A (Homo sapiens) (UniProt P28223). Nature of the test: 5-hydroxytryptamine receptor 2A (HTR2A) small molecule agonists, cell-based qHTS assay (AID 1963587). Further: nearly all actives have a fitted effect of over 30% in size. Put shortly:
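Kinetic calcium-flux fluorescence (2 min, 1 sec intervals) after compound addition in agonist mode. HTR2A-CHO cells were cultured 18 h, then dye-loaded 1 h at 37 C.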

Test [20] deals with D(2) dopamine receptor (Homo sapiens) (UniProt P14416). Nature of the test: Dopamine D2 receptor (DRD2) small molecule antagonists, cell-based qHTS assay (AID 1963595; active means well fitted inhibition curve with a large enough effect in the signal ratio in the repeat runs, with a control signal flat; the % refers to the signal ratio). Put shortly:
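Antagonism was scored as restored cAMP in HEK293-DRD2 cells. These cells were stimulated with 200 nM NKH477 and 12 nM quinpirole for 30 min at room temperature, in the presence of 0.1 mM Ro20-1724.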

5-hydroxytryptamine receptor 2A (Homo sapiens), sequence (P28223 whole entry, looked up): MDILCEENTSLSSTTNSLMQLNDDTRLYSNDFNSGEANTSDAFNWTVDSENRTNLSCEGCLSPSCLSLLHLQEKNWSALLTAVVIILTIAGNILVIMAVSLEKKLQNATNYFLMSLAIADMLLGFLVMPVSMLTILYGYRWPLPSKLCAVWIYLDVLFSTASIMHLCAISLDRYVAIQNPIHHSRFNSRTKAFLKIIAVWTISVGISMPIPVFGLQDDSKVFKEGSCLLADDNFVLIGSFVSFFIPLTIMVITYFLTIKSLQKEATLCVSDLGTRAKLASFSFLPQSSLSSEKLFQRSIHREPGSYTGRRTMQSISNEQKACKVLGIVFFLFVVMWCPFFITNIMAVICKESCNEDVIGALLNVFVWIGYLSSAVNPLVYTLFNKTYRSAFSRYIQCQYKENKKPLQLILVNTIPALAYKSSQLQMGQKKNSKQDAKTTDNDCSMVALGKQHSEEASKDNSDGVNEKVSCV
Gonadotropin-releasing hormone receptor (Homo sapiens), sequence (P30968 whole entry, looked up): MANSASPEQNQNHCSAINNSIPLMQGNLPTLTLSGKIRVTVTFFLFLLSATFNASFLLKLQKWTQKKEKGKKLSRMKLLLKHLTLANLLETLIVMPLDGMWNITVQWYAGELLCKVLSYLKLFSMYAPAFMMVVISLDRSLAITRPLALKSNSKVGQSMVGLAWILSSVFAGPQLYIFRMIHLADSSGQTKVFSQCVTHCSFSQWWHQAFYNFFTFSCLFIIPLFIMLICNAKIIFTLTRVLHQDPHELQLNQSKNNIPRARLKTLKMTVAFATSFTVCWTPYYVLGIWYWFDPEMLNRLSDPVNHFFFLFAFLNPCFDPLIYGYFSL
KiSS-1 receptor (Homo sapiens), sequence (Q969F8 whole entry, looked up): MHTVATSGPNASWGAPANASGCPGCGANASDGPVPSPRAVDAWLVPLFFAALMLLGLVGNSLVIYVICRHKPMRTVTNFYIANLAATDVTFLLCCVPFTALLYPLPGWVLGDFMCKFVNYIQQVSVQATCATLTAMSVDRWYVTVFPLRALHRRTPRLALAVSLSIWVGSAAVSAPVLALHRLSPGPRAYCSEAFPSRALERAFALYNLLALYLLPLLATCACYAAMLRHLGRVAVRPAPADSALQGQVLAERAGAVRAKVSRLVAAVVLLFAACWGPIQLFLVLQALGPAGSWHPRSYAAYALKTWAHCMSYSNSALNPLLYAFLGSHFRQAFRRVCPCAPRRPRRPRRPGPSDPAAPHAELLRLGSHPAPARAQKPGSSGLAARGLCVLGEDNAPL
D(2) dopamine receptor (Homo sapiens), sequence (P14416 whole entry, looked up): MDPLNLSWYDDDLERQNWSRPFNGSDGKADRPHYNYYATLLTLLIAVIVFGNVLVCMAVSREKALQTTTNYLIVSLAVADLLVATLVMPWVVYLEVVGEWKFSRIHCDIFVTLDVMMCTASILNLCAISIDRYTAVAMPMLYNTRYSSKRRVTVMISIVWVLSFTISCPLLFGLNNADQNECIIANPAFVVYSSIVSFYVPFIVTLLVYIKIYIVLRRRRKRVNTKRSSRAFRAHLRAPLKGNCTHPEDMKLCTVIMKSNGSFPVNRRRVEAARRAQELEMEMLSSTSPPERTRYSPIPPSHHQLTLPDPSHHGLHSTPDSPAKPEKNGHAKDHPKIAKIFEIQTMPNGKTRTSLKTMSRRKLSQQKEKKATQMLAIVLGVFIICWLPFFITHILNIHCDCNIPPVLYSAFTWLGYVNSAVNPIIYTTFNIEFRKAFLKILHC
Muscarinic acetylcholine receptor M1 (Homo sapiens), sequence (P11229 whole entry, looked up): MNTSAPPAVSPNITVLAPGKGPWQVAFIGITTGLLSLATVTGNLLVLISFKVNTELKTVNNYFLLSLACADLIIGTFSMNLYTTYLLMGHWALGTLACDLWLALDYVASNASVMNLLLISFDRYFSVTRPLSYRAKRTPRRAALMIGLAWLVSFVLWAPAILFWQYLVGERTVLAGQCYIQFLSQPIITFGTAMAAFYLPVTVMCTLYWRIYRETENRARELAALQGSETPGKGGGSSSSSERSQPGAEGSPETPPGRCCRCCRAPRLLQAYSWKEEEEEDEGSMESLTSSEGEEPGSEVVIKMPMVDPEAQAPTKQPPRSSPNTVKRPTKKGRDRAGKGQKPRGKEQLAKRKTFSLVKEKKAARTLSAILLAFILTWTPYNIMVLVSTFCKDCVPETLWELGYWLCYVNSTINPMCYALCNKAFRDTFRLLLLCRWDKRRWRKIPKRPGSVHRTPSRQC
Beta-2 adrenergic receptor (Homo sapiens), sequence (P07550 whole entry, looked up): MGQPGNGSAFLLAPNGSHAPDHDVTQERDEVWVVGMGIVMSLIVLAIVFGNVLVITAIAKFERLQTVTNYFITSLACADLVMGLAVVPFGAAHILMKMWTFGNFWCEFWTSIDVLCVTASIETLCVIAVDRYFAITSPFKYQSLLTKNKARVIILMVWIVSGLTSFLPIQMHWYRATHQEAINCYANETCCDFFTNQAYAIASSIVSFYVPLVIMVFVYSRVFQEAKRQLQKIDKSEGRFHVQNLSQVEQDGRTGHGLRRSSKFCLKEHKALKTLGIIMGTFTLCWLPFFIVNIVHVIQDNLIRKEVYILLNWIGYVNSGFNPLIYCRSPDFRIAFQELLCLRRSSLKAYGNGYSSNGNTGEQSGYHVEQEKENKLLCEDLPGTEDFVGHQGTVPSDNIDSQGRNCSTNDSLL

In the case of `NS(=O)(=O)c1cc2c(cc1Cl)NC(CC1CCCC1)NS2(=O)=O` (stereo unspecified), the Potency entry in test [1], in [2], in test [3], in test [4], in test [5] and in [6] was “inactive” in each case. The Potency entry in test [7], in [8], in [9], in test [10], in [11] and in test [12] was “inactive” in each case. In addition, the Potency result in test [13], in test [14], in [15], in [16], in [17] and in test [18] was “inactive” in each case.
On to `O=C(O)CCc1ccccc1`, for which the Potency entry in test [1], in test [2], in test [3], in test [4], in test [5] and in test [6] was “inactive” each time. Also, the Potency result in test [7], in test [8], in test [11], in test [19], in [12] and in [13] was “inactive” in each case. The Potency result in test [14], in [15], in test [16], in [17] and in [20] was “inactive” each time.
As to `CCOC(OCC)OCC`, the Potency result in test [1], in test [2], in [3], in [4], in test [5] and in test [6] was “inactive” in each case. For the same molecule, the Potency entry in test [7], in [9], in test [10], in test [11], in test [19] and in [12] was “inactive” throughout. Besides, the Potency result in [13], in test [14], in test [15], in test [16], in [17] and in test [18] was “inactive” in each case. For the same molecule, in [20], the Potency entry was “inactive”.
`CCCCC1CCC(=O)O1` (stereo unspecified): the Potency result in test [1], in [2], in test [3], in test [4], in [5] and in test [6] was “inactive” in each case. Further, the Potency entry in test [7], in test [8], in [9], in test [10], in test [11] and in test [19] was “inactive” throughout. Also, the Potency result in test [12], in test [13], in [15], in test [16], in test [18] and in test [20] was “inactive” throughout.
Turning to `CCC(N)(CO)CO`, the Potency result in [1], in [2], in test [3], in [4], in [5] and in test [6] was “inactive” each time. Further, the Potency result in test [7], in test [8], in test [10], in test [11], in test [19] and in [13] was “inactive” in each case. Moreover, the Potency entry in test [14], in [15], in [16], in test [17], in test [18] and in test [20] was “inactive” throughout.
For `C[C@H]1C[C@H](O)c2ccsc2S1(=O)=O`, the Potency result in [1], in test [2], in [3], in [4], in test [5] and in [6] was “inactive” throughout. In addition, the Potency result in test [7], in test [8], in test [11], in [19], in [12] and in test [13] was “inactive” throughout. The Potency result in test [14], in test [15], in [17], in test [18] and in test [20] was “inactive” each time.
Turning to `CCC(C)SSC(C)CC` (stereo unspecified), the Potency result in test [1], in [2], in test [3], in [4], in [5] and in test [6] was “inactive” throughout. The Potency entry in test [7], in test [9], in [10], in test [11], in test [19] and in [13] was “inactive” each time. Moreover, the Potency result in [14], in [15], in test [16], in test [17], in test [18] and in test [20] was “inactive” throughout.
Regarding `CC(C)(C)c1ccc(O)c(O)c1`, the Potency entry in test [1], in [3], in [4], in test [5], in [6] and in test [7] was “inactive” in each case. For the same molecule, the Potency entry in test [8], in [9], in test [11], in test [19], in [12] and in test [15] was “inactive” in each case. The Potency entry in test [16], in test [18] and in test [20] was “inactive” each time. In addition, in test [2], the Potency was 63.2 µM (active) and 8.63 µM (active).
